# Reference: PubChem BioAssay
# “And” between values parts separate entries of the source, which are not always exact repeats. Equal entries are not always repeated. The source made the active and inactive calls. Unless noted, no stated cut-off is given here; in the data, active means inhibition above about 80%; inactive means the rest.
# Assay: growth inhibition, single agents and combos, HTB85, cell-based, BGB or cisplatin IC20 combos, synergistic combos for chromothripsis tumors (AID 1671453);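 further: cells exposed for 96 hours before readout; 0% = vehicle DMSO and 100% = high DMSO killing control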
# Settings: HTB85 osteosarcoma cells, drug combinations, measured here: with BGB IC20, at 0.5 µM, stronger effect = higher value
row,Structure (SMILES),inhibition
1,COc1cc([C@@H]2c3cc4c(cc3[C@@H](O[C@@H]3O[C@@H]5CO[C@@H](c6cccs6)O[C@H]5[C@H](O)[C@H]3O)[C@H]3COC(=O)[C@H]23)OCO4)cc(OC)c1O,57.1% and 81.5%
2,COc1cc(NS(C)(=O)=O)ccc1Nc1c2ccccc2nc2ccccc12,3.95% and 14.9%
3,N=c1ccn2c(n1)O[C@H]1[C@H](O)[C@@H](CO)O[C@H]12,1.49%

# Same assay, conditions: HTB85 osteosarcoma cells, drug combinations, measured here: with BGB IC20, at 5 µM, stronger effect = higher value
row,Structure (SMILES),inhibition
1,COc1cc([C@@H]2c3cc4c(cc3[C@@H](O[C@@H]3O[C@@H]5CO[C@@H](c6cccs6)O[C@H]5[C@H](O)[C@H]3O)[C@H]3COC(=O)[C@H]23)OCO4)cc(OC)c1O,98.1% and 98.9%
2,COc1cc(NS(C)(=O)=O)ccc1Nc1c2ccccc2nc2ccccc12,82.3% and 79.8%
3,N=c1ccn2c(n1)O[C@H]1[C@H](O)[C@@H](CO)O[C@H]12,23.6%

# Same assay, conditions: HTB85 osteosarcoma cells, drug combinations, measured here: with cisplatin IC20, at 0.5 µM, stronger effect = higher value
row,Structure (SMILES),inhibition
1,COc1cc([C@@H]2c3cc4c(cc3[C@@H](O[C@@H]3O[C@@H]5CO[C@@H](c6cccs6)O[C@H]5[C@H](O)[C@H]3O)[C@H]3COC(=O)[C@H]23)OCO4)cc(OC)c1O,63.4% and 77.7%
2,COc1cc(NS(C)(=O)=O)ccc1Nc1c2ccccc2nc2ccccc12,25% and 29.1%
3,N=c1ccn2c(n1)O[C@H]1[C@H](O)[C@@H](CO)O[C@H]12,44.8%

# Same assay, conditions: HTB85 osteosarcoma cells, drug combinations, measured here: with cisplatin IC20, at 5 µM, stronger effect = higher value
row,Structure (SMILES),inhibition
1,COc1cc([C@@H]2c3cc4c(cc3[C@@H](O[C@@H]3O[C@@H]5CO[C@@H](c6cccs6)O[C@H]5[C@H](O)[C@H]3O)[C@H]3COC(=O)[C@H]23)OCO4)cc(OC)c1O,99.6% and 99.8%
2,COc1cc(NS(C)(=O)=O)ccc1Nc1c2ccccc2nc2ccccc12,87.8% and 84.6%
3,N=c1ccn2c(n1)O[C@H]1[C@H](O)[C@@H](CO)O[C@H]12,50.9%

# Same assay, conditions: HTB85 osteosarcoma cells, drug combinations, single agent, at 5 µM, stronger effect = higher value
row,Structure (SMILES),inhibition
1,COc1cc([C@@H]2c3cc4c(cc3[C@@H](O[C@@H]3O[C@@H]5CO[C@@H](c6cccs6)O[C@H]5[C@H](O)[C@H]3O)[C@H]3COC(=O)[C@H]23)OCO4)cc(OC)c1O,99.4% and 99.7%
2,COc1cc(NS(C)(=O)=O)ccc1Nc1c2ccccc2nc2ccccc12,91% and 89.1%
3,N=c1ccn2c(n1)O[C@H]1[C@H](O)[C@@H](CO)O[C@H]12,64.3%

# Assay: growth inhibition, single agents and combos, CRL2098, cell-based, BGB or cisplatin IC20 combos, synergistic combos for chromothripsis tumors (AID 1671454);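 further: cells exposed for 96 h before readout; 0% = vehicle DMSO and 100% = killing by high DMSO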
# Settings: CRL2098 osteosarcoma cells, drug combinations, at 0.5 µM, stronger effect = higher value
row,Structure (SMILES),inhibition
1,COc1cc([C@@H]2c3cc4c(cc3[C@@H](O[C@@H]3O[C@@H]5CO[C@@H](c6cccs6)O[C@H]5[C@H](O)[C@H]3O)[C@H]3COC(=O)[C@H]23)OCO4)cc(OC)c1O,5.54% (inactive) and 23.7% (inactive)
2,COc1cc(NS(C)(=O)=O)ccc1Nc1c2ccccc2nc2ccccc12,3.39% (inactive) and -17.2% (inactive)
3,N=c1ccn2c(n1)O[C@H]1[C@H](O)[C@@H](CO)O[C@H]12,32.1% (inactive)

# Same assay, conditions: CRL2098 osteosarcoma cells, drug combinations, measured here: combination with BGB at IC20, at 0.5 µM, stronger effect = higher value
row,Structure (SMILES),inhibition
1,COc1cc([C@@H]2c3cc4c(cc3[C@@H](O[C@@H]3O[C@@H]5CO[C@@H](c6cccs6)O[C@H]5[C@H](O)[C@H]3O)[C@H]3COC(=O)[C@H]23)OCO4)cc(OC)c1O,22% and 28.7%
2,COc1cc(NS(C)(=O)=O)ccc1Nc1c2ccccc2nc2ccccc12,5.83% and -2.6%
3,N=c1ccn2c(n1)O[C@H]1[C@H](O)[C@@H](CO)O[C@H]12,-10.4%

# Same assay, conditions: CRL2098 osteosarcoma cells, drug combinations, measured here: combination with cisplatin at IC20, at 0.5 µM, stronger effect = higher value
row,Structure (SMILES),inhibition
1,COc1cc([C@@H]2c3cc4c(cc3[C@@H](O[C@@H]3O[C@@H]5CO[C@@H](c6cccs6)O[C@H]5[C@H](O)[C@H]3O)[C@H]3COC(=O)[C@H]23)OCO4)cc(OC)c1O,-12.5% and 10.8%
2,COc1cc(NS(C)(=O)=O)ccc1Nc1c2ccccc2nc2ccccc12,6.88% and -21.3%
3,N=c1ccn2c(n1)O[C@H]1[C@H](O)[C@@H](CO)O[C@H]12,52.4%

# Assay: growth inhibition, single agents and combos, HD-MB03, cell-based, BGB or cisplatin IC20 combos, synergistic combos for chromothripsis tumors (AID 1671455; in the data active means inhibition above about 83%;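 further: 0% = vehicle DMSO and 100% = high DMSO as cytotoxic control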)
# Settings: HD-MB03 medulloblastoma cells, at 0.5 µM, stronger effect = higher value
row,Structure (SMILES),inhibition
1,COc1cc([C@@H]2c3cc4c(cc3[C@@H](O[C@@H]3O[C@@H]5CO[C@@H](c6cccs6)O[C@H]5[C@H](O)[C@H]3O)[C@H]3COC(=O)[C@H]23)OCO4)cc(OC)c1O,96.4% (active) and 98.5% (active)
2,COc1cc(NS(C)(=O)=O)ccc1Nc1c2ccccc2nc2ccccc12,89.9% (active) and 92.8% (active)
3,N=c1ccn2c(n1)O[C@H]1[C@H](O)[C@@H](CO)O[C@H]12,89.9% (active)

# Same assay, conditions: HD-MB03 medulloblastoma cells, measured here: combo with BGB at IC20, at 0.5 µM, stronger effect = higher value
row,Structure (SMILES),inhibition
1,COc1cc([C@@H]2c3cc4c(cc3[C@@H](O[C@@H]3O[C@@H]5CO[C@@H](c6cccs6)O[C@H]5[C@H](O)[C@H]3O)[C@H]3COC(=O)[C@H]23)OCO4)cc(OC)c1O,94.6% and 97.5%
2,COc1cc(NS(C)(=O)=O)ccc1Nc1c2ccccc2nc2ccccc12,85.2% and 89.8%
3,N=c1ccn2c(n1)O[C@H]1[C@H](O)[C@@H](CO)O[C@H]12,84%

# Same assay, conditions: HD-MB03 medulloblastoma cells, measured here: combo with cisplatin at IC20, at 0.5 µM, stronger effect = higher value
row,Structure (SMILES),inhibition
1,COc1cc([C@@H]2c3cc4c(cc3[C@@H](O[C@@H]3O[C@@H]5CO[C@@H](c6cccs6)O[C@H]5[C@H](O)[C@H]3O)[C@H]3COC(=O)[C@H]23)OCO4)cc(OC)c1O,96.6% and 99.1%
2,COc1cc(NS(C)(=O)=O)ccc1Nc1c2ccccc2nc2ccccc12,93.1% and 93.7%
3,N=c1ccn2c(n1)O[C@H]1[C@H](O)[C@@H](CO)O[C@H]12,91.1%

# Assay: growth inhibition, single agents and combos, UWB1.289, cell-based, BGB or cisplatin combos, synergistic combos for chromothripsis tumors (AID 1671456);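 further: cells exposed to compound for four days; 0% = vehicle DMSO and 100% = killing by high DMSO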
# Settings: UWB1.289 ovarian carcinoma cells, at 0.5 µM, stronger effect = higher value
row,Structure (SMILES),inhibition
1,COc1cc([C@@H]2c3cc4c(cc3[C@@H](O[C@@H]3O[C@@H]5CO[C@@H](c6cccs6)O[C@H]5[C@H](O)[C@H]3O)[C@H]3COC(=O)[C@H]23)OCO4)cc(OC)c1O,18.6% (inactive) and 46.3% (inactive)
2,COc1cc(NS(C)(=O)=O)ccc1Nc1c2ccccc2nc2ccccc12,34.8% (inactive) and 27.8% (inactive)
3,N=c1ccn2c(n1)O[C@H]1[C@H](O)[C@@H](CO)O[C@H]12,1.85% (inactive)
